Results from the supplement of paper PMC10849652.
Of roughly 7,900 targets only a part is listed; those with a hit were picked by preference. About 0.6% of all pairs of compound and target were hits.

What was measured:
Assay in all cases: log2 fold change, soluble protein after heating vs DMSO (PISA); higher = thermal stabilisation; K562 cells, 10 uM, 30 min; active = over 0.2 and 3.5 SD of the protein, either way, in both replicates (recomputed)
[1] = compound: CS(=O)(=O)c1ccc(-c2cnc(N)c(C(=O)Nc3ccccc3)n2)cc1
How it was run: (§1)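 Thermal stability values are relative to control samples and come from duplicates. They are expressed as log2 fold changes. For measurement, K562 cells (2×10^6 cells/mL) received 10 μM compound for 30 min, and aliquots were heated for 3 min over 48°C-58°C, pooled, and extracted at 4°C in PBS with 0.5% NP-40. Soluble protein, the supernatant after 21,000xg for 90 min, was quantified by TMTpro 16plex LC-MS/MS with equalised channel sums.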

crizotinib = compound: C[C@@H](Oc1cc(-c2cnn(C3CCNCC3)c2)cnc1N)c1c(Cl)ccc(F)c1Cl [crizotinib]
How it was run: as §1

[2] = compound: C[C@@H]1COCCN1C2=NC(=NC(=C2)C3(CC3)S(=O)(=O)C)C4=C5C=CNC5=CC=C4
How it was run: as §1

[3] = compound: C[C@H](C1=CC=C(C=C1)C(=O)NC2=C3C=CNC3=NC=C2)N
How it was run: as §1

duvelisib = compound: C[C@H](Nc1ncnc2nc[nH]c12)c1cc2cccc(Cl)c2c(=O)n1-c1ccccc1 [duvelisib]
How it was run: as §1

gandotinib = compound: Cc1cc(Nc2cc(CN3CCOCC3)c3nc(C)c(Cc4ccc(Cl)cc4F)n3n2)n[nH]1 [gandotinib]
How it was run: as §1

tozasertib = compound: Cc1cc(Nc2cc(N3CCN(C)CC3)nc(Sc3ccc(NC(=O)C4CC4)cc3)n2)n[nH]1 [tozasertib]
How it was run: as §1

[4] = compound: Cc1cc(SCc2sc(-c3ccc(C(F)(F)F)cc3)nc2C)ccc1OCC(=O)O
How it was run: as §1

doramapimod = compound: Cc1ccc(-n2nc(C(C)(C)C)cc2NC(=O)Nc2ccc(OCCN3CCOCC3)c3ccccc23)cc1 [doramapimod]
How it was run: as §1

ispinesib = compound: Cc1ccc(C(=O)N(CCCN)[C@@H](c2nc3cc(Cl)ccc3c(=O)n2Cc2ccccc2)C(C)C)cc1 [ispinesib]
How it was run: as §1

Measured: log2 fold change

ALDH2 (UniProt P05091)
inactive: [1] -0.047 | crizotinib -0.044 | [2] 0.051 | [3] -0.038 | duvelisib 0.056 | gandotinib -0.088 | tozasertib -0.039 | [4] 0.022 | doramapimod 0.033 | ispinesib -0.023

ATP6V1F isoform 2 (UniProt Q16864)
inactive: [1] -0.303 | crizotinib 0.034 | [2] -0.025 | [3] -0.031 | duvelisib 0.309 | gandotinib 0.138 | tozasertib 0.06 | [4] -0.043 | doramapimod 0.007 | ispinesib 0.076

BRK1 isoform 2 (UniProt Q8WUW1)
UniProt Q8WUW1, sequence (Q8WUW1 whole entry, looked up): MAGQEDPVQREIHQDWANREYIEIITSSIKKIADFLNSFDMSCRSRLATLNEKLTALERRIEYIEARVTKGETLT
inactive: [1] -0.004 | crizotinib 0.029 | [2] 0.11 | [3] -0.276 | duvelisib 0.086 | gandotinib -0.024 | tozasertib -0.047 | [4] -0.035 | doramapimod -0.041 | ispinesib 0.18

AKAP8L (UniProt Q9ULX6)
inactive: [1] -0.036 | crizotinib -0.049 | [2] -0.066 | [3] -0.1 | duvelisib -0.03 | gandotinib -0.007 | tozasertib 0.039 | [4] 0.092 | doramapimod 0.047 | ispinesib -0.102

BPHL (UniProt Q86WA6)
UniProt Q86WA6, sequence (Q86WA6 whole entry, looked up): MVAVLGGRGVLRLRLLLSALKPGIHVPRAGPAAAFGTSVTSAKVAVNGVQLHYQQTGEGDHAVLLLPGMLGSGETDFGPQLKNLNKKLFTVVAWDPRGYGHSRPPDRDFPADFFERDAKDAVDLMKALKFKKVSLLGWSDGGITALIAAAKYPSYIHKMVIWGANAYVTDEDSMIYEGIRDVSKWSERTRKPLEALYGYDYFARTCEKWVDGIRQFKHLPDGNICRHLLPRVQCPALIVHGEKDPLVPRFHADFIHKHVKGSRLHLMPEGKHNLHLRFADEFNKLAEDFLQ
inactive: [1] 0.02 | crizotinib -0.036 | [2] 0.008 | [3] -0.059 | duvelisib 0.024 | gandotinib 0.05 | tozasertib 0.192 | [4] -0.01 | doramapimod 0.004 | ispinesib 0.01

AASDH (UniProt Q4L235)
inactive: [1] -0.04 | crizotinib 0.07 | [2] 0.142 | [3] -0.058 | duvelisib 0.01 | gandotinib -0.066 | tozasertib -0.017 | [4] -0.034 | doramapimod -0.161 | ispinesib -0.236

BTAF1 (UniProt O14981)
UniProt O14981, sequence (O14981 whole entry, looked up): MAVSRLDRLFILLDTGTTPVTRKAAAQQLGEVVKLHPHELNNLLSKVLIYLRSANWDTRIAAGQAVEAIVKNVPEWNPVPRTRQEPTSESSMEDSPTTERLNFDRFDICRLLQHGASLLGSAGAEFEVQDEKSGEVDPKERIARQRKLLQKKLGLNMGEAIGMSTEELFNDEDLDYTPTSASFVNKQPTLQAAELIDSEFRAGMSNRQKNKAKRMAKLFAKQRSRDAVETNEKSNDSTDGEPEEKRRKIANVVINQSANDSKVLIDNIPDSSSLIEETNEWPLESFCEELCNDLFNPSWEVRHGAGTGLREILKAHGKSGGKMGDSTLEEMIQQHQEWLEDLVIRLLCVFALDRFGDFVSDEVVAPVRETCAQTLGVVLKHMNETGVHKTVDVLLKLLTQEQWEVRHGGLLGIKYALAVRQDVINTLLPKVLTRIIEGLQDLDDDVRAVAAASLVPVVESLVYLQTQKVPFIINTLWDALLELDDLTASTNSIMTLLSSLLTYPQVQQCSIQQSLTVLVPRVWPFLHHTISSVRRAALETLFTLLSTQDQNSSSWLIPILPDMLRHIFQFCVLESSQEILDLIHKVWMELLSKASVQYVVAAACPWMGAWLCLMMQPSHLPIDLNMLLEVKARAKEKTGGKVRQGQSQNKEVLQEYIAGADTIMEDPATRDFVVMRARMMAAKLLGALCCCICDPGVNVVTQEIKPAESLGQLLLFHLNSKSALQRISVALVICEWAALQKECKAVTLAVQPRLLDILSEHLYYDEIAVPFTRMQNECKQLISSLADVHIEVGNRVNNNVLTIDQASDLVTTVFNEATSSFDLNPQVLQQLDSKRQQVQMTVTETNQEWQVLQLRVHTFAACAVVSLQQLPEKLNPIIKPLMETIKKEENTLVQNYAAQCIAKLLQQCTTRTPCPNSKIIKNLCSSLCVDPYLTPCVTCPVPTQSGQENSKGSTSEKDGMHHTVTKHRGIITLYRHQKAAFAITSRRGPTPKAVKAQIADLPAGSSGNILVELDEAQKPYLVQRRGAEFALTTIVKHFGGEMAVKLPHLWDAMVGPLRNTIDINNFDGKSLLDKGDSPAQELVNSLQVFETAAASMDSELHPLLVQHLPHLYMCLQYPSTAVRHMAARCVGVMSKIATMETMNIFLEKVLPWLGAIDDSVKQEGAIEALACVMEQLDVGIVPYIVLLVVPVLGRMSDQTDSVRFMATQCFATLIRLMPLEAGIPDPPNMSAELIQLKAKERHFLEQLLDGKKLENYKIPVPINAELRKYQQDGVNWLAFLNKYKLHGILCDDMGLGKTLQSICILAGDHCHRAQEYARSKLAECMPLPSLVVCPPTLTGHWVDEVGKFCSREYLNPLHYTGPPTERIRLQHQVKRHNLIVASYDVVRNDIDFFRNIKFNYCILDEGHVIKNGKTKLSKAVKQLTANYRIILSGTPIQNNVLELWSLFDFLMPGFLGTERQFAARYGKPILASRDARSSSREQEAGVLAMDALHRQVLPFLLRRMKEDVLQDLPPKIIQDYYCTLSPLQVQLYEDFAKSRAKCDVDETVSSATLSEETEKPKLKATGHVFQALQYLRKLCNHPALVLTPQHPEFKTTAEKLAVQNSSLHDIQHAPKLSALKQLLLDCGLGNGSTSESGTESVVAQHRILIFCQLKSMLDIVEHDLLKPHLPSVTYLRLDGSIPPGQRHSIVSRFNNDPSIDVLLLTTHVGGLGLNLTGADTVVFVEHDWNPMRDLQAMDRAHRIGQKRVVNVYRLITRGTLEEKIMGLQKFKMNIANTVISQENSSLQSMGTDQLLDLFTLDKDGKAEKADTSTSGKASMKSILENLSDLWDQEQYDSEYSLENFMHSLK
inactive: [1] 0.055 | crizotinib -0.076 | [2] 0.094 | [3] 0.041 | duvelisib -0.016 | gandotinib -0.05 | tozasertib 0.015 | [4] 0.044 | doramapimod 0.006 | ispinesib 0.016

ANKZF1 (UniProt Q9H8Y5)
inactive: [1] 0.031 | crizotinib -0.037 | [2] -0.135 | [3] 0.174 | duvelisib -0.15 | gandotinib 0.007 | tozasertib 0.021 | [4] -0.068 | doramapimod -0.059 | ispinesib -0.349

BRD8 isoform 2 (UniProt Q9H0E9)
inactive: [1] -0.134 | crizotinib 0.044 | [2] -0.11 | [3] 0.042 | duvelisib 0.037 | gandotinib 0.113 | tozasertib 0.004 | [4] -0.012 | doramapimod 0.04 | ispinesib 0.061

BAP1 (UniProt Q92560)
inactive: [1] 0.07 | crizotinib -0.078 | [2] 0 | [3] 0.126 | duvelisib -0.089 | gandotinib 0.076 | tozasertib 0.079 | [4] 0.085 | doramapimod 0.112 | ispinesib -0.043

ALDH1B1 (UniProt P30837)
inactive: [1] 0.054 | crizotinib -0.067 | [2] 0.12 | [3] -0.068 | duvelisib 0.021 | gandotinib -0.025 | tozasertib -0.011 | [4] 0.008 | doramapimod -0.006 | ispinesib 0.019

ATAD3B (UniProt Q5T9A4)
active: ispinesib -0.544
inactive: [1] 0.009 | crizotinib -0.171 | [2] -0.112 | [3] 0.191 | duvelisib -0.05 | gandotinib 0.033 | tozasertib 0.034 | [4] 0.105 | doramapimod 0.137

ATP13A3 (UniProt Q9H7F0)
inactive: [1] 0.076 | crizotinib -0.251 | [2] -0.037 | [3] 0.056 | duvelisib 0.09 | gandotinib 0 | tozasertib -0.118 | [4] -0.043 | doramapimod 0.045 | ispinesib -0.251

ARL6IP6 (UniProt Q8N6S5)
inactive: [1] 0.046 | crizotinib -0.016 | [2] 0.017 | [3] -0.042 | duvelisib -0.005 | gandotinib -0.008 | tozasertib -0.22 | [4] -0.042 | doramapimod 0.03 | ispinesib 0.175

ADPRHL2 (UniProt Q9NX46)
UniProt Q9NX46, sequence (Q9NX46 whole entry, looked up): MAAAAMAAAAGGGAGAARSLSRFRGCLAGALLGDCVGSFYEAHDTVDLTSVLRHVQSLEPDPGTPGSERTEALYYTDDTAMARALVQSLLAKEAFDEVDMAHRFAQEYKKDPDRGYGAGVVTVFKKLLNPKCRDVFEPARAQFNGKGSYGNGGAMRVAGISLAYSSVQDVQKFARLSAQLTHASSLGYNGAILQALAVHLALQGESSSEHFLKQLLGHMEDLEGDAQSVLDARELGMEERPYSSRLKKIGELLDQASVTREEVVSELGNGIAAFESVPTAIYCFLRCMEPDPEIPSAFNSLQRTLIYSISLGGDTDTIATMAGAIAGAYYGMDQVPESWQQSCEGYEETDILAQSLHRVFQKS
active: ispinesib 0.303
inactive: [1] 0.052 | crizotinib 0.092 | [2] 0.045 | [3] -0.072 | duvelisib 0.17 | gandotinib 0.07 | tozasertib -0.077 | [4] 0.039 | doramapimod -0.017

ABHD16A (UniProt O95870)
inactive: [1] -0.012 | crizotinib 0.277 | [2] 0.029 | [3] 0.033 | duvelisib 0.014 | gandotinib 0.158 | tozasertib -0.009 | [4] 0.012 | doramapimod 0.136 | ispinesib 0.125

ADK (UniProt P55263)
UniProt P55263, sequence (P55263 whole entry, looked up): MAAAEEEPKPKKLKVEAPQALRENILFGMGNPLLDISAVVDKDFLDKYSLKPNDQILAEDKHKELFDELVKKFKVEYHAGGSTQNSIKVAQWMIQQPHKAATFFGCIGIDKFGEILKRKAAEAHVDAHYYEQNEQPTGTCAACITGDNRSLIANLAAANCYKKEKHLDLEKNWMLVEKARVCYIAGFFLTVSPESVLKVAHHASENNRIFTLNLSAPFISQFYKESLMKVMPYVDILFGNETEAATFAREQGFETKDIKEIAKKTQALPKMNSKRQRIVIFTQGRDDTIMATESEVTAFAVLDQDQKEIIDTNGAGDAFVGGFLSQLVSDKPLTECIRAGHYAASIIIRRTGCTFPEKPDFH
inactive: [1] 0.144 | crizotinib 0.275 | [2] 0.034 | [3] -0.105 | duvelisib 0.114 | gandotinib 0.276 | tozasertib 0.015 | [4] -0.061 | doramapimod -0.039 | ispinesib 0.112

BRIX1 (UniProt Q8TDN6)
UniProt Q8TDN6, sequence (Q8TDN6 whole entry, looked up): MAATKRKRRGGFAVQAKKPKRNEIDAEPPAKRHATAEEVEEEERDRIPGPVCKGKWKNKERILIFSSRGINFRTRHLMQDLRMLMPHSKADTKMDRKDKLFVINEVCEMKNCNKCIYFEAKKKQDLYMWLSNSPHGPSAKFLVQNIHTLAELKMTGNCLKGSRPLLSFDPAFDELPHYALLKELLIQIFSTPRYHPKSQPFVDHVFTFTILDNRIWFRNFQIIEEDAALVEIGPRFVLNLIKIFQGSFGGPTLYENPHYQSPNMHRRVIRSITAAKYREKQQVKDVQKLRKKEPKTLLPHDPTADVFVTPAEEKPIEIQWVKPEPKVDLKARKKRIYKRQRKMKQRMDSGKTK
inactive: [1] -0.027 | crizotinib -0.097 | [2] -0.292 | [3] 0.318 | duvelisib -0.117 | gandotinib 0.056 | tozasertib 0.196 | [4] 0.093 | doramapimod 0.288 | ispinesib 0.166

AHCYL1 (UniProt O43865)
inactive: [1] 0.097 | crizotinib 0.018 | [2] 0.038 | [3] 0.02 | duvelisib -0.005 | gandotinib 0.02 | tozasertib 0.007 | [4] -0.036 | doramapimod -0.045 | ispinesib -0.015

AP2B1 isoform 2 (UniProt P63010)
UniProt P63010, sequence (P63010 whole entry, looked up): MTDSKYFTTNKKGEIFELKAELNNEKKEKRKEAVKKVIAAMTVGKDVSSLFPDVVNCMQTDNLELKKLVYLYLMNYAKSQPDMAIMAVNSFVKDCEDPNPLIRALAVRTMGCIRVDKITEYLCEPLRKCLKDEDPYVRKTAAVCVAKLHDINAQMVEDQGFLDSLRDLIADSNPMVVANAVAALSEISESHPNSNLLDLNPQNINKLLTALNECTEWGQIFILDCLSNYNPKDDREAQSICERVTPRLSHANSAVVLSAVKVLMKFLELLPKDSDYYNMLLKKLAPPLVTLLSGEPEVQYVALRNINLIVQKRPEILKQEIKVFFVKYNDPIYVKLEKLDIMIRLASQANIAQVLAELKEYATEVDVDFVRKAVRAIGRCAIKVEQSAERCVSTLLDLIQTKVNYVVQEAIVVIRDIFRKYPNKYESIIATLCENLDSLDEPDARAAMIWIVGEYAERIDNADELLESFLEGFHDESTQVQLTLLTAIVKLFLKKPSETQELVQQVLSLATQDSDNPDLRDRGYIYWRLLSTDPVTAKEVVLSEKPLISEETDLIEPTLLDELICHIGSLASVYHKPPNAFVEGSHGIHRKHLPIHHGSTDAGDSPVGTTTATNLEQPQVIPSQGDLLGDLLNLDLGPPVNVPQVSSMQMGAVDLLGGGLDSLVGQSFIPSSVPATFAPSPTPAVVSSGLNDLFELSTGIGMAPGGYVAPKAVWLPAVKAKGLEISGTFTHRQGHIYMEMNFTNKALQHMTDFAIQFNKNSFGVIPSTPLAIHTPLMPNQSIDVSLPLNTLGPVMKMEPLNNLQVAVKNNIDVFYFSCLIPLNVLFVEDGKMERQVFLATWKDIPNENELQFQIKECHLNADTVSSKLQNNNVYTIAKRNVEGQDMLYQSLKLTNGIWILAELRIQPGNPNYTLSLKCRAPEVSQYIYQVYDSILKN
inactive: [1] 0.022 | crizotinib -0.029 | [2] -0.005 | [3] -0.161 | duvelisib 0.004 | gandotinib 0.016 | tozasertib -0.056 | [4] 0.007 | doramapimod -0.006 | ispinesib 0.014

ADD3 isoform 2 (UniProt Q9UEY8)
inactive: [1] -0.032 | crizotinib 0.028 | [2] 0.101 | [3] -0.248 | duvelisib 0.049 | gandotinib -0.211 | tozasertib 0.047 | [4] 0.089 | doramapimod -0.074 | ispinesib 0.036

AP2S1 (UniProt P53680)
inactive: [1] -0.022 | crizotinib -0.106 | [2] 0.453 | [3] -0.151 | duvelisib 0.04 | gandotinib -0.046 | tozasertib -0.054 | [4] 0.046 | doramapimod 0.031 | ispinesib 0.077

ALDH18A1 (UniProt P54886)
inactive: [1] -0.281 | crizotinib 0.08 | [2] -0.13 | [3] -0.036 | duvelisib -0.255 | gandotinib -0.323 | tozasertib 0.024 | [4] 0.032 | doramapimod -0.146 | ispinesib 0.164

BMP2K (UniProt Q9NSY1)
active: crizotinib 0.411 | [3] 0.402
inactive: [1] 0.136 | [2] 0 | duvelisib -0.078 | gandotinib 0.319 | tozasertib 0.318 | [4] -0.051 | doramapimod 0.024 | ispinesib -0.017

ACSL1 (UniProt P33121)
active: ispinesib -0.246
inactive: [1] 0.012 | crizotinib -0.091 | [2] 0.017 | [3] -0.024 | duvelisib 0.056 | gandotinib 0.008 | tozasertib -0.028 | [4] 0 | doramapimod -0.003

AKR1C2 (UniProt P52895)
inactive: [1] 0.005 | crizotinib -0.029 | [2] -0.159 | [3] 0.219 | duvelisib -0.076 | gandotinib 0.089 | tozasertib -0.045 | [4] 0.098 | doramapimod -0.036 | ispinesib 0.077

ARF4 (UniProt P18085)
UniProt P18085, sequence (P18085 whole entry, looked up): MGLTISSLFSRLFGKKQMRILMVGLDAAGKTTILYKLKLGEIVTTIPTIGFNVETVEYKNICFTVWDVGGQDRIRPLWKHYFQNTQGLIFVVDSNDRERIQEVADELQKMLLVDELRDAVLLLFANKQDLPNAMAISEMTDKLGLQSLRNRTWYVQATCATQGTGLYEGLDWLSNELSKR
active: ispinesib 0.254
inactive: [1] 0.057 | crizotinib 0.081 | [2] 0.122 | [3] -0.018 | duvelisib 0.081 | gandotinib -0.074 | tozasertib -0.021 | [4] 0.017 | doramapimod -0.034

ARFRP1 (UniProt Q13795)
inactive: [1] -0.024 | crizotinib -0.004 | [2] 0.091 | [3] -0.027 | duvelisib 0.019 | gandotinib -0.159 | tozasertib -0.03 | [4] -0.069 | doramapimod 0.003 | ispinesib 0.027

ALDH6A1 (UniProt Q02252)
inactive: [1] -0.008 | crizotinib 0.042 | [2] 0.109 | [3] 0.009 | duvelisib 0.106 | gandotinib -0.057 | tozasertib -0.054 | [4] 0.008 | doramapimod 0.033 | ispinesib -0.042

ATL2 (UniProt Q8NHH9)
UniProt Q8NHH9, sequence (Q8NHH9 whole entry, looked up): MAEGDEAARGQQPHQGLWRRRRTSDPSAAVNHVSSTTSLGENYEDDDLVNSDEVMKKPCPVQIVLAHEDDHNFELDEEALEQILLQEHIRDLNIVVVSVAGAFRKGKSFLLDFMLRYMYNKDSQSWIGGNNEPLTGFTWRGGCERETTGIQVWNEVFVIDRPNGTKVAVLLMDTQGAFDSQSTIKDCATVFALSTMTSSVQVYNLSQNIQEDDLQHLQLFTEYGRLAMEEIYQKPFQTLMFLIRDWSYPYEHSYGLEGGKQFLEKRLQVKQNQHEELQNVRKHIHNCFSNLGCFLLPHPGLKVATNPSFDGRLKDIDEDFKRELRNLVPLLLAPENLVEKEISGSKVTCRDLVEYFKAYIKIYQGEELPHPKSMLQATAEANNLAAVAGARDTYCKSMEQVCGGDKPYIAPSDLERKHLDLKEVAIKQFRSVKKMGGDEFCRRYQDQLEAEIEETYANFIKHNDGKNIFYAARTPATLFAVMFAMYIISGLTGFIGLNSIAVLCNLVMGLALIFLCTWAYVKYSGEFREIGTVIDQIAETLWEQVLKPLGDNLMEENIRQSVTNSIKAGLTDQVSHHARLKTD
active: ispinesib 0.376
inactive: [1] 0.078 | crizotinib -0.031 | [2] -0.003 | [3] -0.014 | duvelisib 0.052 | gandotinib -0.035 | tozasertib -0.062 | [4] 0.056 | doramapimod -0.018
